Laboratory results: PubChem BioAssay (Tox21)
Values joined by “and” are separate entries in the source; they are usually repeats but may differ in a detail not shown here. Equal values may be shown once. Records with an inconclusive call do not appear. Where a call stands in place of a potency, no number is given. Some compounds were tested as several samples or in several runs, with calls that do not always agree. Active and inactive are the calls of the source. Unless noted, calls come from the whole dose curve; as a rule, active = well fitted curve in the direction sought with a large enough effect in the repeat runs; inconclusive = weak or mixed curves; inactive = no such curve, though single readings can be large; an effect the other way counts as inactive or inconclusive.

Columns and labels:
[1] = qHTS assay to identify small molecule antagonists of the estrogen related receptor (ERR) signaling pathway from Tox21 library (AID 1224848); note: nearly all actives have a fitted effect of over 50% in size; note: potency is the fitted concentration of half-maximal effect
Outline: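 Cells: ERR line, 2,000/well; 6 h preincubation 37 C/5% CO2. Cpd in DMSO via pin tool; 18 h, 37 C. ONE-Glo, 30 min RT, luminescence.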

[2] = qHTS assay to identify small molecule agonists of the estrogen related receptor (ERR) signaling pathway from Tox21 library (AID 1224849; calls by dose curve; note: nearly all actives have a fitted effect of over 15% in size); conditions: ERR reporter cell line, ONE-Glo luciferase, 18 h; at 92.4 µM (top of the series)
Outline: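 ERR reporter cell line (NTP) seeded, rested 6 h at 37 C/5% CO2, then pinned with Tox21 compounds in DMSO. After 18 h at 37 C, ONE-Glo luciferase luminescence was read following 30 min at room temperature.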

[3] = qHTS RealTime-Glo MT Cell Viability Assay in HepG2 cells - 24 hour (AID 1224867); note: nearly all actives have a fitted effect of over 50% in size
Outline: (§1)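 Viability was tracked continuously by NanoLuc luminescence from prosubstrate reduced by living HepG2 cells, at successive time points over 40 h of compound exposure. Cells with reagent were preincubated 5 h at 37 °C before compound addition.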

[4] = qHTS RealTime-Glo MT Cell Viability Assay in HEK293 cells - 32 hour (AID 1224868); note: nearly all actives have a fitted effect of over 50% in size; note: potency is the fitted concentration of half-maximal effect
Outline: (§2)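 Viability tracked continuously by luminescence as live cells reduce a prosubstrate for NanoLuc; HEK293 cells preincubated 5 h, compound-treated at 37 C, and read at 0, 8, 16, 24, 32 and 40 h.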

[5] = A CellTox Green Cytotoxicity Assay to monitor cytotoxicity in HEK293 cells - 0 hour (AID 1224869); note: nearly all actives have a fitted effect of over 50% in size
Outline: (§3)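 HEK293 cells premixed with CellTox Green dye were seeded at 600 cells/well and left 5 h at 37 C/5% CO2 before pin transfer of 23 nL compound in DMSO. Fluorescence from dye bound to dead-cell DNA was read during 40 h treatment.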

[6] = qHTS RealTime-Glo MT Cell Viability Assay in HepG2 cells - 40 hour (AID 1224870); note: nearly all actives have a fitted effect of over 50% in size
Outline: (§4)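 HepG2 cells mixed with RealTime-Glo MT reagents (NanoLuc plus cell-permeant prosubstrate) were seeded at 600 cells/well, incubated 5 h at 37 C/5% CO2, then pinned with compounds in DMSO; nonlytic luminescence tracked viability during 40 h treatment.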

[7] = A CellTox Green Cytotoxicity Assay to monitor cytotoxicity in HEK293 cells - 40 hour (AID 1224871); note: nearly all actives have a fitted effect of over 45% in size
Outline: as §3

[8] = qHTS RealTime-Glo MT Cell Viability Assay in HEK293 cells - 16 hour (AID 1224872)
Outline: as §2

[9] = qHTS RealTime-Glo MT Cell Viability Assay in HepG2 cells - 8 hour (AID 1224873); note: nearly all actives have a fitted effect of over 55% in size
Outline: as §4

[10] = qHTS RealTime-Glo MT Cell Viability Assay in HEK293 cells - 40 hour (AID 1224874); conditions: RealTime-Glo luminescence; max response: stronger effect = lower value; note: nearly all actives have a fitted effect of over 50% in size; note: potency is the fitted concentration of half-maximal effect
Outline: (§5)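 HEK293 cells mixed with RealTime-Glo reagents (NanoLuc plus cell-permeant prosubstrate) at 600 cells/well, preincubated 5 h at 37 C/5% CO2, then given 23 nL compound in DMSO. Nonlytic luminescence from viable cells was read at 0, 8, 16, 24, 32 and 40 h.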

[11] = A CellTox Green Cytotoxicity Assay to monitor cytotoxicity in HEK293 cells - 24 hour (AID 1224875); note: nearly all actives have a fitted effect of over 45% in size
Outline: as §3

[12] = qHTS RealTime-Glo MT Cell Viability Assay in HepG2 cells - 32 hour (AID 1224877); note: nearly all actives have a fitted effect of over 55% in size
Outline: as §1

[13] = A CellTox Green Cytotoxicity Assay to monitor cytotoxicity in HepG2 cells - 24 hour (AID 1224878); note: nearly all actives have a fitted effect of over 45% in size
Outline: (§6)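 HepG2 cells were seeded together with the CellTox Green dye at 600 cells/well, left 5 h at 37 C/5% CO2, then given compounds in DMSO. Fluorescence from dye bound to dead-cell DNA was read repeatedly over 40 h of treatment at 37 C.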

[14] = A CellTox Green Cytotoxicity Assay to monitor cytotoxicity in HepG2 cells - 40 hour (AID 1224879); note: nearly all actives have a fitted effect of over 40% in size; note: potency is the fitted concentration of half-maximal effect
Outline: as §6

[15] = qHTS RealTime-Glo MT Cell Viability Assay in HEK293 cells - 0 hour (AID 1224880); note: top concentration of the series differs between compounds; nearly all actives have a fitted effect of over 45% in size
Outline: as §5

[16] = A CellTox Green Cytotoxicity Assay to monitor cytotoxicity in HEK293 cells - 32 hour (AID 1224881); note: nearly all actives have a fitted effect of over 40% in size
Outline: as §3

[17] = A CellTox Green Cytotoxicity Assay to monitor cytotoxicity in HepG2 cells - 0 hour (AID 1224882); note: nearly all actives have a fitted effect of over 35% in size
Outline: as §6

[18] = A CellTox Green Cytotoxicity Assay to monitor cytotoxicity in HepG2 cells - 32 hour (AID 1224883); note: nearly all actives have a fitted effect of over 50% in size
Outline: as §6

[19] = A CellTox Green Cytotoxicity Assay to monitor cytotoxicity in HEK293 cells - 8 hour (AID 1224884); note: nearly all actives have a fitted effect of over 35% in size
Outline: as §3

[20] = A CellTox Green Cytotoxicity Assay to monitor cytotoxicity in HepG2 cells - 16 hour (AID 1224876); note: nearly all actives have a fitted effect of over 45% in size
Outline: as §6

## COc1ccc2c3c1O[C@H]1[C@@H](O)C=C[C@H]4[C@@H](C2)N(C)CC[C@@]341
[1]
  Potency: 26.9 µM (active) and inactive
[2]
  activity change, positive = activation: -50.6% (inactive) and -3.7% (inactive)
[3]
  outcome: inactive
[4]
  Potency: 43 µM (active) and inactive
[5]
  Potency: inactive
[6]
  outcome: inactive
[7]
  Potency: inactive
[8]
  outcome: inactive
[9]
  outcome: inactive
[10]
  Potency: 24.2 µM (active)
  max response: 0.391% (inactive)
[11]
  Potency: inactive
[12]
  outcome: inactive
[13]
  Potency: inactive
[14]
  Potency: 30.4 µM (active) and inactive
[15]
  outcome: inactive
[16]
  Potency: inactive
[17]
  Potency: inactive
[18]
  Potency: inactive
[19]
  Potency: inactive

## CC(C)(C)C(O)(CCc1ccc(Cl)cc1)Cn1cncn1 (centres undefined)
[1]
  Potency: 61.9 µM (active) and 61.1 µM (active)
[2]
  activity change, positive = activation: -48.6% (inactive) and -40.4% (inactive)
[3]
  outcome: inactive
[4]
  Potency: 49.6 µM (active) and 49 µM (active)
[5]
  Potency: inactive
[6]
  outcome: inactive
[7]
  Potency: inactive
[9]
  outcome: inactive
[10]
  Potency: 44.2 µM (active) and 54.9 µM (active)
[11]
  Potency: inactive
[12]
  outcome: inactive
[15]
  outcome: inactive
[16]
  Potency: inactive
[17]
  Potency: inactive
[19]
  Potency: inactive

## CC(=O)C=C(C)C
[1]
  Potency: inactive
[2]
  activity change, positive = activation: 0.13% (inactive) and 3.17% (inactive)
[4]
  Potency: inactive
[5]
  Potency: inactive
[6]
  outcome: inactive
[7]
  Potency: inactive
[8]
  outcome: inactive
[9]
  outcome: inactive
[10]
  max response: 1.7% (inactive) and 8.25% (inactive)
[11]
  Potency: inactive
[12]
  outcome: inactive
[13]
  Potency: inactive
[14]
  Potency: inactive
[15]
  outcome: inactive
[16]
  Potency: inactive
[17]
  Potency: inactive
[18]
  Potency: inactive
[19]
  Potency: inactive

## O=[N+]([O-])c1ccc(Oc2ccc(Cl)cc2Cl)cc1
[1]
  Potency: inactive
[2]
  activity change, positive = activation: -5.45% (inactive) and -4.04% (inactive)
[3]
  outcome: inactive
[5]
  Potency: inactive
[6]
  outcome: inactive
[7]
  Potency: inactive
[9]
  outcome: inactive
[11]
  Potency: inactive
[20]
  Potency: inactive
[12]
  outcome: inactive
[13]
  Potency: inactive
[14]
  Potency: inactive
[16]
  Potency: inactive
[17]
  Potency: inactive
[18]
  Potency: inactive
[19]
  Potency: inactive

## CCC(C)(CC)c1cc(NC(=O)c2c(OC)cccc2OC)on1
[1]
  Potency: 54.6 µM (active) and 46.7 µM (active)
[2]
  activity change, positive = activation: -45.6% (inactive) and -38.5% (inactive)
[4]
  Potency: inactive
[5]
  Potency: inactive
[6]
  outcome: inactive
[7]
  Potency: inactive
[8]
  outcome: inactive
[9]
  outcome: inactive
[11]
  Potency: inactive
[12]
  outcome: inactive
[13]
  Potency: inactive
[14]
  Potency: inactive
[15]
  outcome: inactive
[16]
  Potency: inactive
[17]
  Potency: inactive
[18]
  Potency: inactive
[19]
  Potency: inactive

## O=[N+]([O-])c1ccccc1
[1]
  Potency: inactive
[2]
  activity change, positive = activation: 8.72% (inactive) and 8.25% (inactive)
[3]
  outcome: inactive
[4]
  Potency: inactive
[5]
  Potency: inactive
[6]
  outcome: inactive
[7]
  Potency: inactive
[8]
  outcome: inactive
[10]
  max response: 6.12% (inactive) and 17.8% (inactive)
[11]
  Potency: inactive
[12]
  outcome: inactive
[13]
  Potency: inactive
[14]
  Potency: inactive
[15]
  outcome: inactive
[16]
  Potency: inactive
[17]
  Potency: inactive
[18]
  Potency: inactive
[19]
  Potency: inactive
